HSF-1 act: increases HSF-1 driven luciferase reporter signal. activation, % at 9 µM. AID 504408. NIH3T3-HGL HSF-1 luciferase reporter, MG132, 8 h; 100% = twice DMSO control signal. 300,000 compounds, 1.7% hits;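 active means mean replicate activation of at least 50% with a set share of replicates each reaching 50%; inconclusive means only one of those two conditions met; inactive means mean below 50% and too few replicates reaching it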;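 further: 0% = median of the neutral control wells and 100% = twice that signal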
Wnt bcat act: Wnt/beta-catenin pathway activation; Wnt/beta-catenin reporter cell assay, activator, plate reader; activation, % at 9.35 µM; 300,000 compounds, 1.2% hits; AID 743398; in the data active means activation above about 30%, passing the limit was not always enough; inconclusive means no clear call, values can overlap the other calls;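 further: 0% = neutral control wells and 100% = positive control wells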
MITF TRPM1 HTS: MITF TRPM1 promoter activation in melanoma cells; SK-MEL-5 TRPM1-promoter luciferase, 24 h; % of positive control, neutral wells = 0; activation, % at 12.5 µM; 300,000 compounds, 0.75% hits;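 active means mean activation of at least 80% with every replicate also reaching 80%; inconclusive means mean reaches 80% but some replicate falls short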;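 further: 0% = neutral control wells and 100% = parthenolide positive control wells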
esBAF inh: blocks esBAF chromatin remodeling in mouse ES cells. Bmi1-luciferase knock-in reporter, 24 h; 100% = twice the neutral-well signal. reporter increase, % at 12.5 µM. 350,000 compounds, 2% hits; in the data active means activation above about 40%; inconclusive means no clear call, values can overlap the other calls;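 further: 0% = median of the plate's neutral control wells and 100% = double that signal; a rise in the Bmi1 reporter signal indicates esBAF inhibition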
HSF1 inhib: HSF1 inhibition. NIH3T3-HGL HSE-luciferase, MG132-induced, luminescence 8 h; stronger effect = lower value. activity change, negative = inhibition, % at 7.5 µM (by protocol). 300,000 compounds, 0.77% hits;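 active means more than half of replicate wells show activity change below -50%, luminescence cut by over half; inconclusive means some wells, but at most half, below -50%; inactive means no replicate well below -50%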;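 further: luciferase reports HSF-1 transcriptional activity via heat shock element; 0% = median of DMSO wells and -100% = zero luminescence signal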
SMARCA2 act: activators of SMARCA2 function | MG213 cells, MMTV-luciferase reporter, dexamethasone, overnight | activation, % at 9.1 µM | 370,000 compounds, 1% hits | AID 652017; in the data active means activation above about 7.8%;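 further: 0% = vehicle wells and 100% = reference activator wells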
SMARCA2 act conf: SMARCA2 activation, confirmation screen | shares compounds with SMARCA2 act | MG213 cells, MMTV-luciferase with dexamethasone, luminescence, overnight; MG213 cells expressing E1A, Rb sequestered; DMSO wells 0%, reference activator 100% | activation, % at 9.1 µM | 3,500 compounds, 30% hits | AID 652260;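 active means activation above its plate's cutoff, the mean activation of tested wells plus 3 SD, cut at about 7.9% in these data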
GAL4-VP16 Luc: counter-screen for SMARCA2 activators: GAL4-VP16 luciferase reporter activation | shares compounds with SMARCA2 act | HEK293 GAL4-VP16 pG5luc reporter, luciferase luminescence; scaled: DMSO wells 0%, SAHA wells 100% | activation, % at 9.1 µM | 3,500 compounds, 41% hits;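 active means activation above the solvent-only control well mean plus 3 SD, averaged across control plates, cut at about 5.2% in these data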
Active calls of the source: *. Sampled rows, rich in hits. Any-hit rate of the full collection: about 4.3%.

Screening COC(=O)c1ccc(N=NN2CCCCC2)cc1 returned HSF-1 act -5, Wnt bcat act 0, MITF TRPM1 HTS 89*, HSF1 inhib 0, SMARCA2 act 12*, SMARCA2 act conf 4 and GAL4-VP16 Luc 11*.
`O=C(c1ccc(Cn2cc(Cl)cn2)o1)N1CCN(Cc2ccc3c(c2)OCO3)CC1` gave HSF-1 act 5, Wnt bcat act -1, MITF TRPM1 HTS 3, esBAF inh 5 and HSF1 inhib 1.
For CCC(=O)Nc1ccc2c(c1)OC[C@@H](C)N(Cc1ccccn1)C[C@H](C)[C@H](OC)CN(C)C2=O the results were esBAF inh -7.
`CCC(=O)N1C(Cc2ccccc2)COC1(C)C` (stereo unspecified) gave HSF-1 act -22, Wnt bcat act 0, MITF TRPM1 HTS 8, HSF1 inhib -10, SMARCA2 act 8.9*, SMARCA2 act conf -3 and GAL4-VP16 Luc 1.
CCc1ccccc1OCC(=O)OCC(=O)Nc1cc(C)on1 was read as Wnt bcat act -3, MITF TRPM1 HTS -5, esBAF inh -3, SMARCA2 act 8.3*, SMARCA2 act conf -2 and GAL4-VP16 Luc 0.
For CC(C)C(=O)Nc1ccc(NC(=O)c2ccco2)cn1 the results were HSF-1 act 10, Wnt bcat act 0, MITF TRPM1 HTS 52, esBAF inh 13, HSF1 inhib 2, SMARCA2 act 8.1*, SMARCA2 act conf 5 and GAL4-VP16 Luc 2.
Screening COc1cccc(NC(=O)/C=C/c2ccccc2[N+](=O)[O-])c1 returned HSF-1 act 2, Wnt bcat act 14, MITF TRPM1 HTS 56, HSF1 inhib -3, SMARCA2 act 10*, SMARCA2 act conf 8.8* and GAL4-VP16 Luc 15*.
For COCC#Cc1cnc2c(c1)C(=O)N([C@H](C)CO)C[C@H](C)[C@@H](CN(C)C(=O)NC1CCCC1)O2 the results were esBAF inh 0.
Fc1ccc(-c2nc3ccc(Cl)cn3c2Cc2ccccc2)cc1 was read as Wnt bcat act 4, esBAF inh 13 and SMARCA2 act -2.
For O=C(/C=C/c1cccnc1)c1ccc(F)c(F)c1 the results were HSF-1 act 2, Wnt bcat act 3, MITF TRPM1 HTS 15, esBAF inh -1, HSF1 inhib -5 and SMARCA2 act -1.
`O=C(c1ccccc1)N1C[C@@H]2[C@H](c3ccccc31)[C@H](CO)N2C(=O)Nc1ccccc1Cl` gave esBAF inh -6.
Cc1ccccc1C(=O)OCCN1CCOCC1 was read as HSF-1 act 17, MITF TRPM1 HTS 23, HSF1 inhib 5, SMARCA2 act 8.3*, SMARCA2 act conf 1 and GAL4-VP16 Luc 1.
For COc1ccc(C(=O)C=Cc2ccc3c(c2)OCO3)cc1OC the results were Wnt bcat act 7, SMARCA2 act 10*, SMARCA2 act conf 12* and GAL4-VP16 Luc 0.
Screening CC1CCc2c(sc(NC(=O)C3CCCO3)c2C#N)C1 (stereo unspecified) returned HSF-1 act 5, Wnt bcat act 7, MITF TRPM1 HTS 128*, esBAF inh inconclusive, HSF1 inhib 8, SMARCA2 act 14*, SMARCA2 act conf 4 and GAL4-VP16 Luc 12*.
`Cc1cnc(C(=O)Nc2ccc(N3CCOCC3)cc2)cn1` gave HSF-1 act -12, MITF TRPM1 HTS 55, esBAF inh 30, HSF1 inhib -4 and SMARCA2 act -1.
`Cc1nnc2c(N(C)S(=O)(=O)c3ccccc3)nc3ccccc3n12` gave HSF-1 act 7, Wnt bcat act 2, MITF TRPM1 HTS 40, esBAF inh 34, HSF1 inhib -1, SMARCA2 act 8.2*, SMARCA2 act conf 9.0* and GAL4-VP16 Luc 3.
`CCn1c(SCC(=O)c2ccc(F)cc2)nnc1-c1ccoc1C` gave HSF-1 act 33, Wnt bcat act 9, MITF TRPM1 HTS 26, esBAF inh 21, HSF1 inhib 13, SMARCA2 act 9.6*, SMARCA2 act conf 4 and GAL4-VP16 Luc 2.
Screening COc1nc(C)nc2c1sc1nc3c(cc12)COC(C)(C)C3 returned HSF-1 act 14, MITF TRPM1 HTS inconclusive, esBAF inh 26, HSF1 inhib 5, SMARCA2 act 10*, SMARCA2 act conf 4 and GAL4-VP16 Luc 13*.
For CNC[C@@H]1Oc2ccc(NS(C)(=O)=O)cc2C(=O)N([C@H](C)CO)C[C@H]1C the results were esBAF inh 0.
Screening Cc1noc(C)c1NC(=O)Nc1ccc2c(c1)C(=O)N([C@H](C)CO)C[C@H](C)[C@H](CN(C)S(=O)(=O)c1ccc(Cl)cc1)OCCCC[C@@H](C)O2 returned esBAF inh -3.
`O=c1c2[nH]c3cccc(Cl)c3c2ncn1CC1CCCO1` (stereo unspecified) gave HSF-1 act -7, Wnt bcat act 11, MITF TRPM1 HTS 6, HSF1 inhib 3, SMARCA2 act 8.2*, SMARCA2 act conf 5 and GAL4-VP16 Luc 3.
Screening CCc1ccc(/C=N/Nc2ncnc3nc[nH]c23)cc1 returned HSF-1 act 30, Wnt bcat act 53*, MITF TRPM1 HTS 62, esBAF inh 8, HSF1 inhib 5, SMARCA2 act 8.3*, SMARCA2 act conf 6 and GAL4-VP16 Luc 13*.
`C[C@@H]1CN([C@H](C)CO)C(=O)c2cc(NS(=O)(=O)c3cn(C)cn3)ccc2O[C@H]1CN(C)C(=O)NC1CCCCC1` gave esBAF inh 2.
For C[C@H]1CN([C@@H](C)CO)C(=O)c2cc(-c3cccc(F)c3)cnc2O[C@H]1CN(C)CC1CCOCC1 the results were esBAF inh -2.
`CN1C[C@@H]2[C@H](c3ccccc31)[C@@H](CO)N2C(=O)Nc1ccccc1Cl` gave esBAF inh -5.
CO[C@@H]1CN(C)C(=O)c2cc(NC(=O)c3nc4ccccc4s3)ccc2OC[C@@H](C)N(Cc2cncnc2)C[C@@H]1C was read as esBAF inh 8.

Screening results: PubChem BioAssay, several laboratories
